The whole screen tested about 98,000 compounds, of which about 4,900 (5%) were called active. The full list was thinned out, with actives kept by preference. Unmarked numbers belong to inactive results. Rule as the data show it: active = inhibition above about 30%; inactive = the rest.

Usually inhibition stands for the relative decrease from the control value, in per cent.

This experiment is described as follows: yeast control strain growth suppression – counter-screen for post-Golgi transport modulator project, primary screen (AID 738). Particulars: efflux-deficient yeast background strain, growth absorbance A615, 16 h; at 10 µM; stronger effect = higher value.
As to `CC(=C1C(=O)c2ccccc2C1=O)N1CCN(c2ccccn2)CC1`, the inhibition was 2.92%.

With `O=c1oc2c(CN3CCCCC3)c(O)ccc2c2c1CCCCC2`, the inhibition was -5.61%.

`CCCC(C(=O)NCc1ccco1)N(C(=O)CNS(=O)(=O)c1ccccc1)C1CCCC1` (configuration not stated): the inhibition is -6.03%.

As to `COc1ccc(OCC(=O)N2CCN(C(=O)COc3ccccc3)CC2)cc1`, the inhibition was -2.43%.

Take `O=c1cc(-c2ccccc2)nc(N2CCCCC2)[nH]1`: the inhibition is 45% (active).

As for `Cc1cc(C)cc(OCC(=O)Nc2nc3ccc([N+](=O)[O-])cc3s2)c1`, the inhibition is 11.7%.

Consider `O=c1cc(C(F)(F)F)[nH]c(=O)n1C1CCCCC1`, for which the inhibition is 23.5%.

With `COc1cc(/C=N/O)cc(Br)c1OS(=O)(=O)c1ccc(C)cc1`, the inhibition was 55.4% (active).

For the compound `CC(C)C(c1nnnn1C1CCCC1)N1CCN(c2ccccc2F)CC1` (configuration not stated), the inhibition is 42.7% (active).

As for `COCCNC(=O)COc1ccc(C)c(C)c1`, the inhibition is -10.9%.

Take `Clc1ccc(COn2c(-c3ccc(Cl)cc3Cl)nc3ncccc32)cc1`: the inhibition was 66.1% (active).

For the compound `Cc1nc(SCC(=O)c2ccccc2)c([N+](=O)[O-])[nH]1`, the inhibition is -2.62%.

Regarding `O=C(O)C1C2C=CC(C2)C1C(=O)N1CCN(CCO)CC1` (configuration not stated), the inhibition was 7.62%.

`CCNC(=S)Nc1cccc(Cl)c1C`: the inhibition is 3.81%.

For the compound `COc1cc(NS(=O)(=O)c2ccc(N/C=C(\C=O)c3nc4cc(Cl)ccc4o3)cc2)nc(OC)n1`, the inhibition is -2.08%.

Consider `COc1ccc(-c2c(C(C)=O)c(C)nc3sc4c(=O)n(-c5ccc(C)cc5)nnc4c23)cc1`, for which the inhibition is 16.1%.

Take `N#Cc1ccc(-c2ccc(F)cc2)nc1Sc1ccccc1`: the inhibition is 8.35%.

`CCOc1cc(CNCCN(C)C)c(Cl)cc1OCC(=O)NCCc1ccccc1`: the inhibition was 7.63%.

As to `FC(F)(F)c1cc(-c2ccco2)nc(NCc2ccc(Cl)cc2)n1`, the inhibition was 25.8%.

As to `CCCCNCc1ccc(SC)cc1`, the inhibition was 3.73%.

As for `O=C(CN1CCN(c2nc(-c3ccccc3)cs2)CC1)NCc1ccc2c(c1)OCO2`, the inhibition is 44.6% (active).

Consider `COc1cc(Cl)c(C)cc1NC(=O)CSc1nnc(-c2cccnc2)n1Cc1ccco1`, for which the inhibition is 3.14%.

On to `CSc1cc(C)n(-c2ccccc2C)c(=S)c1C(C)=O`, for which the inhibition was 4.46%.

Turning to `Cc1[nH]c(=O)c(C(=O)/C=C/c2ccccc2)c2c1CCCC2`, the inhibition is 24.5%.

`COc1ccccc1N1CCN(C(=O)CN(Cc2ccc(Cl)cc2)S(C)(=O)=O)CC1`: the inhibition was 1.33%.

In the case of `Cc1noc(C)c1S(=O)(=O)N(CC(=O)NCc1ccc(Cl)cc1)c1ccc2c(c1)OCO2`, the inhibition was 4.52%.

As to `CCOc1cc(-c2cc(-c3ccc(OC)cc3)nc(N)c2C#N)ccc1O`, the inhibition is -2.55%.

Take `O=c1c2ccccc2oc2nc3n(c(=O)c12)CCCS3`: the inhibition was 0.28%.

In the case of `c1ccc(Nc2nc(-c3ccncc3)cs2)nc1`, the inhibition was 4.87%.

On to `Cc1nn(C)c(Oc2ccccc2)c1CCNS(=O)(=O)c1ccc(F)cc1`, for which the inhibition is -2.45%.

`Cc1nnc(SCC(=O)N2CCN(c3ccccc3)CC2)n1-c1ccccc1`: the inhibition was 2.49%.

For `Cc1csc(=NC(=O)c2ccccc2)n1CCO`, the inhibition was 7.5%.

`CC1CCN(CC(=O)c2c[nH]c3ccccc23)CC1`: the inhibition was 6.25%.

`CCOC(=O)N1CCN(c2c(NCCCN3CCCC(C)C3)c(=O)c2=O)CC1` (configuration not stated): the inhibition was -0.16%.

With `COc1ccc(CCN(C(=O)COc2ccccc2)c2nc(-c3ccccc3)cs2)cc1OC`, the inhibition was 4.48%.

As for `COc1cccc(-c2cc3nc4c(c(N5CCC6(CC5)OCCO6)n3n2)CCCC4)c1`, the inhibition is 77.5% (active).

Turning to `O=c1[nH]n(-c2cccc(Cl)c2)c2ncccc12`, the inhibition was 16.8%.

On to `Nc1ccc(C(=O)OCC(=O)NC2CCCc3ccccc32)cc1[N+](=O)[O-]` (configuration not stated), for which the inhibition was 16.1%.

`O=C(Nc1ccccc1N1CCCCC1)c1cccc(F)c1`: the inhibition was 31.6% (active).

Take `COc1ccc(Cl)cc1NC(=O)CN(C)C(=O)CNC(=O)C12CC3CC(CC(C3)C1)C2`: the inhibition was 11.5%.

Take `CN=C1S/C(=C\c2ccc(Sc3ccc(Cl)cc3)o2)C(=O)N1C`: the inhibition is -6.09%.

For `COCc1cc(C)nc2sc3c(=O)n(-c4cccc5ccccc45)nnc3c12`, the inhibition is 21.1%.

In the case of `CCCn1nnnc1NC(=O)COc1ccc(Cl)cc1C`, the inhibition was 4.96%.

For `N/C(=N\OC(=O)Nc1ccc(Cl)c(Cl)c1)c1ncc(C(F)(F)F)cc1Cl`, the inhibition is 13.3%.

As to `O=C(Cc1cccs1)N1CCCC(c2nc(-c3ccc(S(=O)(=O)N4CCCC4)cc3)no2)C1` (configuration not stated), the inhibition was 2.8%.

For `CCCn1c(SCC(=O)c2ccc3c(c2)OCCO3)nnc1C(C)C`, the inhibition was 43.7% (active).

As for `Nc1ccc(Oc2ccc(Cl)cc2)cc1`, the inhibition was 10%.

Regarding `CCOC(=O)CSC1=C(C#N)C(c2ccco2)C(C(=O)OCc2ccccc2)=C(C)N1` (configuration not stated), the inhibition was 24.9%.

As for `Cc1ccc(NC(=O)C(C)c2cccc(C(=O)c3ccccc3)c2)cc1` (configuration not stated), the inhibition was 9.41%.

On to `Cc1c(NC(=O)/C=C/C(=O)O)cccc1[N+](=O)[O-]`, for which the inhibition is 6.96%.

For `Cc1ccc(NC(=O)COc2ccc(-n3ccnc3)cc2)cc1Cl`, the inhibition is 34.5% (active).

In the case of `CC(C)Cn1c(N)c(C(=O)NCc2cccs2)c2nc3ccccc3nc21`, the inhibition is 35.7% (active).

Turning to `O=C1N(Cc2ccc3c(c2)OCO3)c2ccccc2C1(O)c1c[nH]c2ccccc12` (configuration not stated), the inhibition was 38.7% (active).

For `Cc1cccc(OCc2nnc(SCn3nnc4ccccc4c3=O)o2)c1`, the inhibition was 36.4% (active).

Consider `CCOc1c(Cl)cc(/C=N/O)cc1OC`, for which the inhibition was -0.28%.

As for `NC(=O)C1CCN(C(=O)c2ccc(-c3ccccc3)cc2)CC1`, the inhibition was 6.88%.

In the case of `O=C(COC(=O)CCC(=O)c1cccs1)NCc1ccco1`, the inhibition is 34.5% (active).

Regarding `CC(CNC(=O)c1ccc(Br)o1)NC(=O)c1ccc(Br)o1` (configuration not stated), the inhibition was 18.5%.

As to `Cc1nc(-c2ccccc2)sc1-c1nc(-c2ccccc2)ncc1S(=O)(=O)c1ccccc1`, the inhibition is 12%.

Take `O=Cc1c(N2CCN(c3cccc(Cl)c3)CC2)nc2ccccn2c1=O`: the inhibition was 20%.

`Cc1ccc2nc(/C(C#N)=C\c3ccc(OC(=O)c4cccs4)cc3)[nH]c2c1`: the inhibition is -11.1%.

Turning to `CCOC(=O)c1[nH]c2ccc(C)cc2c1N=C(C)N(C)C`, the inhibition was 30.6% (active).

In the case of `Cc1cc(C)c2c(-n3cccc3)c(C(=O)NNS(=O)(=O)c3ccc(F)cc3)sc2n1`, the inhibition was 4.13%.

Regarding `CCOC(=O)Cc1csc(NC(=O)C(C)(C)C)n1`, the inhibition is 50.5% (active).

As for `Cc1cc(C)n(C(=O)c2ccc(C)c(S(=O)(=O)N3CCOCC3)c2)n1`, the inhibition was 11.4%.

On to `CC12c3ccccc3C(c3ccccc31)C1C(=O)N(Cc3cccnc3)C(=O)C12` (configuration not stated), for which the inhibition was 4.53%.

In the case of `COc1cccc(N2CCN(C(=O)Nc3ccc4c(c3)NC(=O)CO4)CC2)c1`, the inhibition was 4.59%.

For `COc1ccc(-c2n[nH]c(C)c2-c2ccc(OC)c(OC)c2)c(O)c1`, the inhibition is 15%.

For `Cc1ccc(-c2noc(CSc3nnc(-c4ccncc4)n3-c3ccc(F)cc3)n2)cc1`, the inhibition was 38.4% (active).

`CC(C)CC(=O)N/C(N)=N/c1nc2ccccc2s1`: the inhibition was 13.9%.

Turning to `COc1cc(/C=C(/NC(=O)c2ccccc2)C(=O)Nc2cccc(O)c2)c([N+](=O)[O-])cc1OC`, the inhibition is 15.7%.

Turning to `CCOC(=O)C1CCN(C(=O)c2oc3ccc(S(=O)(=O)N4CCCCCC4)cc3c2C)CC1`, the inhibition was 8.75%.

In the case of `CCOC(=O)c1sc(NC(=O)CSc2ncccn2)c(C#N)c1C`, the inhibition is 21.6%.

On to `CCn1c(/C=C/c2ccc([N+](=O)[O-])o2)nc2ccccc2c1=O`, for which the inhibition was 68% (active).

Turning to `O=S(=O)(N1CCOCC1)N1CCN(c2ccccc2F)CC1`, the inhibition is -1.25%.

In the case of `CC(=O)c1cc2c(cc1NC(=O)CN1CCCCCC1)OCO2`, the inhibition was 5.16%.

On to `COc1ccc(Cl)cc1C(=O)NCC#N`, for which the inhibition was 18.5%.

On to `N#Cc1c(C(F)(F)F)cc(-c2ccccc2)nc1SCC(=O)N1CCOCC1`, for which the inhibition was -3.4%.

In the case of `O=c1c2ccccc2nc2n1C(CSc1ccc(F)cc1)CN2` (configuration not stated), the inhibition is 8.1%.

Turning to `COc1ccc2c(c1)SC(C)CC2=O` (configuration not stated), the inhibition is -5.53%.

For `Cc1ccc(S(=O)(=O)N(CC(=O)N/N=C/c2ccc(F)cc2)c2cccc3cccnc23)cc1`, the inhibition is 6.82%.

As for `N/C(=N\OC(=O)c1cc(-c2ccccc2)nc2ccccc12)c1ccncc1`, the inhibition is 13.9%.

Regarding `CCOC(=O)C1=C(C)Nc2sc(C(=O)c3ccc(Br)cc3)c(N)c2C1c1ccc(C(=O)OC)cc1` (configuration not stated), the inhibition was 9.7%.

As for `CCOC(=O)C(C(=O)OCC)C(C#N)c1ccccc1` (configuration not stated), the inhibition is 30.5% (active).

Regarding `CNC(=O)c1csc(-c2ccccc2)n1`, the inhibition was -5.25%.

`CCCCC(=O)Nc1nc(C)c(-c2csc(Nc3ccc(Cl)cc3)n2)s1`: the inhibition is 1.53%.

In the case of `C=C(C)COc1ccc(-c2n[nH]c(C)c2-c2ccccc2)c(O)c1`, the inhibition is 34.8% (active).

Consider `COc1ccc(C(=O)CN(C(=O)c2ccc(Cl)cc2)N2C(=O)c3ccccc3C2=O)cc1`, for which the inhibition is -4.1%.

Turning to `CSc1ccccc1C(=O)Nc1cccc(C(C)=O)c1`, the inhibition is -2.07%.

For the compound `CC(Oc1ccc(Cl)cc1Cl)C(=O)/C=C/N(C)C` (configuration not stated), the inhibition is 27.4%.

For `COCCn1c(CN(Cc2ccccc2)Cc2ccccc2)nc2c1c(=O)n(C)c(=O)n2C`, the inhibition was 14.8%.

Regarding `CCOC(=O)N1CCN(C(=O)c2cc3c(-c4ccc(Cl)cc4)nn(C)c3s2)CC1`, the inhibition is 22.3%.

For the origin of these results see PubChem BioAssay AID738 (SRMLSC, 2007).
